Experimental data: the supplement of paper PMC6555819

Legend:
Assay in all cases: PBM binding z-score (relative to random genomic background probes); higher = stronger binding; sequences stand for … in GC…GCGATTGACAGCGTAGAATGAAGG
[1] = tested on: FXR:RXRa (NR concentration 270 nM, RXRa partner concentration 90 nM)
Procedure, shortened: (§1)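 Binding z-scores take random background probes as their reference. They come from custom Agilent 4×180K protein-binding microarrays incubated 1 h with ligand-free nuclear receptor dimers, with antibodies against each partner (one per run) detecting binding. Scanned fluorescence was regression-normalized.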

[2] = tested on: LXRa:RXRa (NR concentration 270 nM, RXRa partner concentration 90 nM)
Procedure, shortened: as §1

[3] = tested on: LXRa homodimer (NR concentration 270 nM)
Procedure, shortened: as §1

[4] = tested on: LXRb:RXRa (NR concentration 270 nM, RXRa partner concentration 90 nM)
Procedure, shortened: as §1

[5] = tested on: LXRb homodimer (NR concentration 270 nM)
Procedure, shortened: as §1

[6] = tested on: PPARa:RXRa (NR concentration 270 nM, RXRa partner concentration 90 nM)
Procedure, shortened: as §1

[7] = tested on: PPARg:RXRa (NR concentration 180 nM, RXRa partner concentration 90 nM)
Procedure, shortened: as §1

[8] = tested on: PPARg:RXRa 270nM:90nM, anti-RXR (NR concentration 270 nM, RXRa partner concentration 90 nM)
Procedure, shortened: as §1

[9] = tested on: PPARg:RXRa 30nM:10nM, anti-RXR (NR concentration 30 nM, RXRa partner concentration 10 nM)
Procedure, shortened: as §1

[10] = tested on: PPARg:RXRa 90nM:30nM, anti-RXR (NR concentration 90 nM, RXRa partner concentration 30 nM)
Procedure, shortened: as §1

[11] = tested on: PPARg:RXRa DBDmut IVT, anti-RXR (DBD mutation: RXRa K156A/R161A, NR concentration 270 nM, RXRa partner concentration 90 nM)
Procedure, shortened: as §1

[12] = tested on: PPARg:RXRa IVT, anti-PPARg (NR concentration 270 nM, RXRa partner concentration 90 nM)
Procedure, shortened: as §1

[13] = tested on: PPARg DBDmut:RXRa IVT, anti-PPARg (DBD mutation: PPARg1 K132A/R137A, NR concentration 270 nM, RXRa partner concentration 90 nM)
Procedure, shortened: as §1

[14] = tested on: PPARg DBDmut IVT, anti-PPARg (DBD mutation: PPARg1 K132A/R137A, NR concentration 270 nM)
Procedure, shortened: as §1

[15] = tested on: PPARg homodimer (NR concentration 180 nM)
Procedure, shortened: as §1

[16] = tested on: PXR:RXRa (NR concentration 270 nM, RXRa partner concentration 90 nM)
Procedure, shortened: as §1

[17] = tested on: PXR homodimer (NR concentration 270 nM)
Procedure, shortened: as §1

[18] = tested on: RARa:RXR (NR concentration 270 nM, RXRa partner concentration 90 nM)
Procedure, shortened: as §1

[19] = tested on: RARa homodimer (NR concentration 270 nM)
Procedure, shortened: as §1

[20] = tested on: RARb:RXRa (NR concentration 270 nM, RXRa partner concentration 90 nM)
Procedure, shortened: as §1

Sequence	PBM binding z-score [1]	PBM binding z-score [2]	PBM binding z-score [3]	PBM binding z-score [4]	PBM binding z-score [5]	PBM binding z-score [6]	PBM binding z-score [7]	PBM binding z-score [8]	PBM binding z-score [9]	PBM binding z-score [10]	PBM binding z-score [11]	PBM binding z-score [12]	PBM binding z-score [13]	PBM binding z-score [14]	PBM binding z-score [15]	PBM binding z-score [16]	PBM binding z-score [17]	PBM binding z-score [18]	PBM binding z-score [19]	PBM binding z-score [20]
ATCTCTAGGTAACAAGTTCCGTGAAAGAGAGGAC	0.25	-0.0278	0.209	0.0127	0.506	0.431	0.903	1.28	0.68	1.07	3.05	2.66	0.253	1.32	0.831	-0.111	0.636	0.015	0.906	0.274
CGTCCAGGGTCAAGGTCAGTGAAAGAGACTCGAA	7.27	4.72	0.165	4.58	-0.131	6.04	6.91	6.41	3.27	5.71	1.82	4.14	0.455	0.241	3.01	4.77	0.845	5.13	1.53	5.23
CGTCCAAGGTCAGAGAGATCAGTGAATGCCGAGT	4.93	2.88	0.0283	2.25	0.0679	3.73	2.1	2.59	0.164	1.22	2.6	2.11	0.0329	-0.28	1.89	2.74	0.829	3.01	-0.15	4.62
TGTCGGAGGACACGAAGGTCAGAGCTTTCCAGAG	1.23	1.44	-0.131	0.759	-0.905	1.81	0.574	1.14	-0.39	0.47	-0.402	1.54	-0.86	-0.906	1.05	1.79	0.826	1.84	0.146	3.46
CCAGCTAGGTCAATGGTCAGCTAAAGCAGCTCGC	2.92	2.06	-0.24	1.27	-0.685	3.2	5.08	5.75	3.27	5.34	4.9	4.47	-0.141	-0.0695	1.28	0.737	-0.176	1.49	-0.163	3.73
CGTCCAGGGTCAATGCTAGGTCAGTGAAAGCATT	6.33	5.16	0.988	4.06	-0.00452	5.61	4.11	4.59	1.57	3.18	1.7	3.15	-0.224	0.0209	3.59	4.54	-0.194	6.03	0.75	4.82
TCTGCTAGGTCAGTTGGTCAGCAAACGAGCTGCC	0.988	0.432	-0.424	0.394	0.405	1.36	0.418	1.65	1.19	1.41	2.75	2.88	0.288	0.656	0.233	0.285	-0.998	0.565	-1.22	3.25
TCAGGCAGGTGAAGGTAACTCAGGTACGCAGTCG	0.263	1.12	-0.208	0.558	-0.936	0.851	0.226	1.2	2.13	1.73	1.55	1.14	-0.774	-0.917	0.554	0.0794	-0.029	0.355	-0.103	0.92
TAGCCTAGGTCATGGGGGCCAGTATAGTGTCGGC	4.96	4	0.742	4.86	5.38	4.64	4.04	4.26	1.09	3.11	1.91	4.23	4.89	4.09	2.19	3.01	0.254	3.41	0.4	4.04
CCTTACGGGTCACTGACAGGTTTTAGCATTTGGA	5.38	3.52	-0.116	3.31	0.045	5.09	4.18	4.36	1.27	3.04	3.46	3.56	0.228	0.218	2.26	2.98	-0.502	4.09	1.06	3.88
CCTAGCAGCCCAATCTGGGTCACTCAAGGCTTGA	0.0445	0.132	-0.399	0.523	-0.695	2.93	1.6	1.71	-0.36	1.1	3.69	4.29	-0.334	-0.918	0.624	0.268	-0.803	1.12	-0.169	0.878
ATATGTAGGTAAAGGGTCATTCAGGTTGGTTCGC	4.11	4.04	2.46	3.97	1.17	6.53	11.1	9.65	9.28	10.5	7.14	7.26	2.33	1.19	3.33	5.22	2.87	5.04	2.48	3.53
TAACCTAGGTCAGATCGGGCCAGTATACGCTATA	2.84	2.52	0.693	1.64	0.561	2.29	1.87	2.06	0.906	1.62	1.82	3.4	0.884	-0.00517	1.09	1.54	-0.137	1.38	-0.0765	3.32
ACTTACGGGTCAACGATGTTATAGCACGCGTATA	6.28	4.04	0.405	3.64	0.787	5.53	4.83	5.13	2.07	3.75	3.44	3.78	1.72	1.54	2.59	3.49	0.444	4.41	0.951	4.09
AATATAGGGTCACTAGGCCAGAGTAGGTACGAAT	6.26	5.13	0.894	4.07	0.704	5.67	8.45	6.68	3.94	5.68	5.21	6.14	2.32	1.64	2.41	3.05	0.508	4.66	0.81	4.11
ATCTCTAGGTAAGACTCAGTTCATTGAAGAACGC	0.66	1.1	1.32	0.779	1.11	0.841	0.175	0.381	0.0967	0.482	2.32	1.16	1.33	1.23	1.13	2.6	4.35	1.04	1.62	0.694
GCTTACGGGACAAAGGTTATAGCATGAATAGAAT	1.23	1.56	0.265	2.04	-0.135	4.42	7.78	7.39	6.27	8.27	1.28	3.13	0.314	1.06	1.03	1.57	0.222	2.59	0.238	1.81
GCTAGTTCGTCAGTAAAAGGTCACACACCGGTCG	3.31	4.47	4.75	4.05	0.683	4.56	1.96	3.56	1.55	3.22	0.269	1.84	0.221	0.516	5.83	5.56	1.64	6.4	3.07	4.08
AGAATGAGGTTACCAAAGATCAGGGTAACGCTTG	2.45	6.27	-0.1	3.22	-0.278	3.65	2.8	3.14	1.16	2.54	4.2	3.74	1.58	0.777	1.01	1.83	-0.213	2.59	-0.485	2.2
TCTATTAGTTGAAGGGCAACCTACGAGTCCGTTT	0.82	0.87	0.394	0.789	0.451	0.702	0.121	1.88	3.44	2.53	2.23	0.488	0.411	0.817	1.5	0.858	1.18	0.893	1.08	1.57
ATCTCTAGGTAACCAATTTCAGTGAATGCCGAAC	0.444	0.64	0.561	0.348	1.28	0.596	0.441	0.547	0.162	0.306	3.89	2.94	1.28	1.42	0.77	0.453	0.601	0.264	0.959	0.458
CCTGCTAGGTCATGGTCAGCTAGTCTACAGTATG	3.74	2.28	-0.0362	1.62	-0.295	3.45	2.38	2.89	0.503	1.92	4.65	3.97	0.24	-0.536	1.4	1.51	-0.479	2.41	-0.496	4.15
CCTGCTTGGTCAATGGTCAGCTAAAGCAGCTCGC	-0.266	-0.183	-0.536	-0.566	-0.491	-0.243	-0.553	0.82	-0.904	0.17	0.434	-0.107	-1.05	-0.884	0.138	-0.296	-0.881	0.00711	-0.943	1.01
TCTATTTGTTGATTAGGGCAACCGAAACAGCGGA	0.7	0.785	0.435	0.575	1.08	0.93	0.259	2.04	3.98	2.81	1.93	1.79	1.53	1.99	1.59	0.675	0.358	0.837	1.13	1.09
TCAGACAGGTGAAGGTTACTCAGGTACGCAGTCG	1.24	3.55	0.607	2.38	0.0683	1.81	1.06	2.39	3.71	2.81	2.66	1.5	0.0117	0.759	1.02	1.38	0.43	1.55	0.589	1.83
TCGAGTAGGTTACCAATGGGGCATCCAGCTTTCT	-0.0343	1.12	-0.623	0.546	-1.16	1.27	0.366	1.12	1.25	1.19	3.43	2.56	-0.589	-0.544	-0.353	-0.193	-0.691	0.352	-1.07	1.03
TAGCCTAGGTCAGATCGGGACAGTATACGCTATA	3.31	1.3	-0.0323	1.07	-0.146	1.82	0.86	0.922	0.0788	0.727	0.601	1.73	-0.45	-0.46	0.479	1.74	-0.545	1.11	-0.615	3.11
GCTCGGAGGACAAGGTAAGAGCTTTGTCCGTAGA	-0.326	-0.633	-0.985	-0.8	-1.57	-0.331	-0.742	-0.267	-0.952	-0.841	-0.716	-0.298	-1.26	-1.29	-1.16	-0.574	-1.14	-0.493	-1.14	0.88
GCATATAGGTACTACAAGGTGAAAGTCCGATTGT	0.689	-0.132	-0.343	0.0572	-0.233	0.972	0.697	0.784	0.264	0.566	1.67	1.24	0.887	0.583	0.651	0.2	-0.351	1.36	-0.147	0.285
